Mtb UGM inh – M. tuberculosis UGM enzyme inhibitors, primary screen, biochemical, fluorescence polarization, single point; purified UGM, fluorescence polarization probe displacement; inhibition, % at 10 µM; hit rate 0.06% among 320,000; in the data active = inhibition above about 10%, passing the limit was not always enough
Target sequence (P9WIQ1 whole entry, looked up): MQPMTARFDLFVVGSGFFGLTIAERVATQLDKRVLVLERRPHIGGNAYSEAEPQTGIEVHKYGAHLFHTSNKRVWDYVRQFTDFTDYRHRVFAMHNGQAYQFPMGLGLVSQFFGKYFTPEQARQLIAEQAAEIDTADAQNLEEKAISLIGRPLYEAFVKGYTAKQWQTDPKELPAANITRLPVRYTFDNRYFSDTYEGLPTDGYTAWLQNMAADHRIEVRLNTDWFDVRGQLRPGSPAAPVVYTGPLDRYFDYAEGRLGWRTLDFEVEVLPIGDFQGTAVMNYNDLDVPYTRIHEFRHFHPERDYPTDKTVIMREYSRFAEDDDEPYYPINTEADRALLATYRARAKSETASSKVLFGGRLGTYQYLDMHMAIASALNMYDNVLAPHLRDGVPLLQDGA
GDH-TPI counter-1 – GDH-TPI coupling enzyme inhibitors, primary screen, artefact control for M. tuberculosis FBA inhibitor project, biochemical, absorbance, full deck | inhibition, % at 4.8 µM | GDH-TPI coupled enzyme counterscreen, NADH absorbance | hit rate 1.2% among 360,000 | AID 588335, 2011; in the data active = inhibition above about 30%;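 also: 0% = DMSO wells and 100% = wells lacking the enzyme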
Mtb bLac sens – beta-lactam sensitization of Mtb H37Rv, H37Rv; M. tuberculosis H37Rv growth with meropenem, percent inhibition; inhibition, % at 25 µM; hit rate 0.27% among 330,000; AID 434955, 2010; call rule not given here;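 also: growth measured after seven days incubation then overnight dye step; 0% = bacteria only wells and 100% = bacteria with antibiotic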
FadD28 FP inh – inhibitors of FadD28 bisubstrate probe binding, primary screen, biochemical, fluorescence polarization, single point | Mycobacterium tuberculosis FadD28 fatty-acid-AMP ligase | inhibition, % at 12.5 µM | hit rate 0.22% among 360,000 | AID 588549, 2011; in the data active = inhibition above about 8.5%, passing the limit was not always enough
Rv3671c inh – Rv3671c serine protease inhibitors, primary screen, biochemical, fluorescence polarization, M. tuberculosis H37Rv. P9WHR9. inhibition, % at 5.96 µM. hit rate 0.048% among 320,000; in the data active = inhibition above about 38%;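 also: extracellular domain of Rv3671c used as enzyme; 0% = enzyme with DMSO and 100% = no enzyme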
Mtb FBA inh – Mtb FBA enzyme inhibitors, primary screen, biochemical, fluorescence, strain H37Rv. purified M. tuberculosis FBA, fluorescence read-out. hit rate 2.3% among 360,000. inhibition, % at 1 µM. Fructose-bisphosphate aldolase (Mycobacterium tuberculosis (strain ATCC 25618 / H37Rv)), …;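 also: 0% = vehicle and 100% = reference inhibitor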
Mtb FBA inh conf – M. tuberculosis aldolase blockers, biochemical, fluorescence, strain H37Rv, confirmation; shares compounds with Mtb FBA inh; purified M. tuberculosis FBA, fluorescence read-out; inhibition, % at 1 µM; hit rate 78% among 5,600;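 also: 0% = vehicle wells and 100% = reference inhibitor wells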
GDH-TPI counter-2 – GDH-TPI coupling enzyme inhibitors, artefact control for M. tuberculosis FBA inhibitor project, biochemical, fluorescence, high throughput; shares compounds with Mtb FBA inh; GDH-TPI coupled enzyme counterscreen; inhibition, % at 1 µM; hit rate 81% among 5,600; AID 652141, 2013; in the data active = inhibition above about 10%
* marks the source's active call; other numbers are inactive results; nt = not tested or not shown; + = active, no number. Sampled rows, rich in hits. Any-hit rate of the full collection: about 3.7%. Rule as the data show it, unless noted: active = inhibition above about 27%; inactive = the rest.

SMILES | Mtb UGM inh | GDH-TPI counter-1 | Mtb bLac sens | FadD28 FP inh | Rv3671c inh | Mtb FBA inh | Mtb FBA inh conf | GDH-TPI counter-2
Cc1ccc(/C=N/Nc2ccc3c(C(F)(F)F)cc(C(F)(F)F)nc3n2)cc1 | 1 | -3 | 6 | -5 | 2 | 0 | nt | nt
CCOC(=O)c1[nH]c2ccc(OC)cc2c1NC(=O)CN1CCC2(CC1)OCCO2 | -3 | 10 | 3 | 0 | 0 | 47* | 134* | 104*
CC1Oc2ccccc2N(CC(=O)NCCCN2CCOCC2)C1=O (stereo not drawn) | -1 | 0 | -4 | 1 | 2 | 0 | nt | nt
CCCn1nnnc1NCc1c(F)cccc1Cl | 0 | -2 | 3 | -4 | 8 | 68* | -7 | -6
O=S1(=O)CC(N2CC=CC2)CN1Cc1ccccc1 (stereo not drawn) | nt | nt | nt | -1 | nt | 3 | nt | nt
CCc1nc2ccc(C(=O)NCCCN3CCCC3=O)cn2c1N(C)C(=O)Nc1ccccc1OC | nt | -10 | nt | -1 | nt | 2 | nt | nt
COc1ccc(CC(=O)N2CCN(C(=O)Cc3ccc(OC)cc3)CC2)cc1 | 2 | 1 | -4 | -2 | 6 | 4 | nt | nt
C[C@@H]1CN([C@@H](C)CO)C(=O)CCCn2cc(nn2)CO[C@H]1CN(C)S(=O)(=O)c1ccc(C#N)cc1 | nt | -1 | nt | -3 | nt | -2 | nt | nt
CCNC(=O)C1(C)CCCN(C(=O)Cc2ccc(OC)c(OC)c2)C1 (stereo not drawn) | nt | 12 | nt | -1 | nt | 3 | nt | nt
CCn1c(SC(=O)NC2CCCCC2)nnc1-c1cccs1 | 1 | 16 | -4 | 0 | 1 | 46* | -2 | 0
CCCNC(=O)c1cc2c3ccccc3n(C)c2s1 | 3 | 22 | -21 | 0 | -15 | 4 | nt | nt
CCOC(=O)Cc1csc(/N=C/c2c(O)n(-c3ccc(C)cc3C)c(=O)c3ccccc23)n1 | -1 | 14 | -1 | 1 | -5 | 53* | 60* | 42*
COc1ccc(Cn2c(N)c(C(=O)NCc3ccco3)c3nc4ccccc4nc32)cc1 | -3 | 6 | 99 | -8 | -50 | 61* | 190* | 158*
N#Cc1nc(-c2ccco2)oc1NCc1ccccc1Cl | 5 | 19 | -8 | -3 | -2 | 35* | 89* | 79*
COc1cccc2c(=O)c(C(=O)NCc3cccs3)c[nH]c12 | 1 | 12 | 4 | -1 | -8 | 34* | 32* | 26*
CN(C(=O)c1cc2c(cc1Br)OCO2)c1cccc2ccccc12 | nt | 14 | nt | 0 | nt | 1 | nt | nt
CCCCN(CC)C(=O)c1cc2c(=O)[nH]c3ccc(C)cc3c2s1 | -1 | 9 | 4 | -2 | nt | 12 | nt | nt
CNC(=O)/C(C#N)=C/c1c(N2CCCCCC2)nc2ccccn2c1=O | 1 | 0 | 0 | -3 | -4 | 64* | -1 | 1
C=CCn1c(SCC(=O)Nc2ccc(C(=O)OCC)cc2)nnc1-c1cccs1 | -4 | -1 | -5 | -1 | 7 | -3 | nt | nt
O=C(c1[nH]c(C(F)(F)F)nc1-c1ccccc1)N1CCC(C(O)(c2ccccc2)c2ccccc2)CC1 | nt | nt | nt | 1 | nt | 0 | nt | nt
O=C(c1ccccc1)c1ccc[nH]1 | nt | 15 | nt | -1 | nt | 0 | nt | nt
CN(C(=O)CN1CCN(c2cc(-c3ccc(-c4ccccc4)cc3)ncn2)CC1)c1ccccc1 | nt | -4 | nt | 1 | nt | 2 | nt | nt
CCCc1[nH]n(-c2ccc([N+](=O)[O-])cc2)c(=O)c1C=NCCN1CCNCC1 | -1 | nt | 2 | nt | 5 | nt | nt | nt
CCOC(=O)c1sc(/N=C/N(C)C)c(C(=O)OCC)c1C | 3 | 21 | 7 | -3 | -4 | 0 | nt | nt
O=C(CN1C(=O)C2C3C=CC(C3)C2C1=O)Nc1ccc2nccnc2c1 (stereo not drawn) | 1 | 11 | -5 | -3 | -2 | 27* | + | +
SMILES | Mtb UGM inh | GDH-TPI counter-1 | Mtb bLac sens | FadD28 FP inh | Rv3671c inh | Mtb FBA inh | Mtb FBA inh conf | GDH-TPI counter-2
Cc1ccc(NC(=O)CN(C)CC(=O)Nc2ccccc2C(=O)Nc2ccccc2)cc1 | 0 | 0 | 2 | 1 | -5 | 73* | 6 | -4
CS(=O)(=O)c1ccccc1-c1nnc(NC(=O)c2ccco2)o1 | nt | 8 | -8 | -2 | 4 | 2 | nt | nt
O=C(COC(=O)[C@@H]1CCCN1C(=O)c1cccs1)NCCc1ccccc1 | -2 | 0 | 4 | 1 | 3 | 27* | -1 | -1
CCS(=O)(=O)Nc1ccc(C2=NN(C(=O)c3ccco3)C(c3ccc(C)cc3)C2)cc1 (stereo not drawn) | 1 | 24 | 15 | -4 | -2 | 3 | nt | nt
Cc1c(O)ccc2c(CN3CCN(C/C=C/c4ccccc4)CC3)cc(=O)oc12 | -1 | 0 | 97 | -6 | 5 | 64* | 74* | 56*
COC(=O)Cc1c(C)c2ccc(OCC(=O)N3CCC(C)CC3)c(C)c2oc1=O | -4 | 19 | -18 | 0 | 1 | 84* | 54* | 50*
CC1=C(C(=O)N2CCOCC2)C(c2ccccc2F)C2=C(CCCC2=O)N1 (stereo not drawn) | 3 | 14 | 0 | -3 | -1 | 28* | 92* | 61*
Cc1ccc(-c2cc3ccccc3nc2N)cc1 | -2 | -4 | 14 | nt | -2 | 46* | 88* | 80*
C[C@@H]1CN([C@@H](C)CO)C(=O)c2cc(Br)cnc2O[C@H]1CN(C)C(=O)Cc1ccccn1 | nt | 4 | nt | 1 | nt | 0 | nt | nt
O=C(CN1CCN(C(=O)CCC(=O)N2CCC(c3ccccc3)=N2)CC1)Nc1ccc(F)cc1 | nt | 4 | nt | -1 | nt | 2 | nt | nt
Cc1nc(N2CCN(C(=O)c3ccco3)CC2)c(C#N)c2c1CCCC2 | -1 | 11 | 14 | -1 | 1 | 38* | 98* | 83*
CCn1cc(C2C(C(=O)Nc3ccc(Br)cn3)=C(C)NC3=C2C(=O)CCC3)c(C)n1 (stereo not drawn) | 2 | 13 | -12 | 0 | -7 | 33* | 132* | 94*
O=C1N=C(N2CCOCC2)S/C1=C\c1cccs1 | 1 | 19 | -4 | -1 | 2 | -2 | nt | nt
Cc1ccc(-c2ccc(CO)o2)cc1N | 1 | 6 | -4 | -1 | -6 | 30* | 187* | 121*
COc1ccc2cc(C(=O)C3CCCN(C(=O)c4cnccn4)C3)ccc2c1 (stereo not drawn) | 1 | 13 | -9 | 0 | 0 | 88* | 55* | 45*
c1csc(-c2nc3nc4ccccc4nc3n2Cc2ccc3c(c2)OCO3)c1 | -2 | 25 | 1 | -2 | 3 | 2 | nt | nt
OC1CCC(Nc2ccn3nc(-c4cccc(Cl)c4)cc3n2)CC1 (stereo not drawn) | nt | 6 | nt | -4 | nt | 34* | 61* | 42*
COc1ccc(/C=C\C(=O)O[C@@H]2C(O)C(O[C@@H]3OC(C)[C@H](O[C@@H]4OCC(O[C@H]5O[C@H](CO)[C@@H](O)C(O)C5O)C(O)C4O)C(O)C3O)[C@H](OC(=O)[C@]34CCC(C)(C)C[C@@H]3C3=CCC5[C@@]6(C)CC(O)C(O[C@@H]7OC(CO)C(O)[C@H](O)[C@H]7O)[C@@](C)(C(=O)O)C6CC[C@@]5(C)[C@]3(CO)CC4)O[C@H]2C)cc1 (stereo partly drawn) | -1 | 10 | 3 | -2 | -6 | -2 | nt | nt

Source: PubChem BioAssay
